# Several values for one entry are separate records, joined by “and”; a condition that tells them apart may be missing. Identical values can stand only once. For part of these data: Results with a measured potency or affinity are listed apart. Activity calls are given as the source filed them. Cut-off read from the data, not from the text of the source, unless noted: active = inhibition above about 80%; inactive = the rest.
# Tests used:
# [1] = stimulators of insulin release from INS-1E, primary screen, cell-based, 5 mM glucose, NPC library (AID 1117329;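 active = compound raises insulin release from rat beta cells at 5 mM glucose, no numeric limit stated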); settings: rat INS-1E insulin secretion, at 10 µM, stronger effect = higher value
# [2] = growth inhibition of GSK3B-pretreated HCT116 cells – cell-based, CellTiter-Glo, 0.2 to 20 µM (AID 1117336;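 active = compounds lowering colon cancer cell viability after pretreatment blocking the GSK3B kinase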); settings: HCT116 viability after GSK3B inhibitor, at 20 µM, stronger effect = higher value
# [3] = inhibition of endothelial tube formation, primary screen, imaging, VEGF stimulated, CD31 staining, tube area, NPC library (AID 1117340;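 active = compound that reduces growth-factor-driven endothelial tube area in a mixed cell culture, no cutoff stated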); settings: VEGF-stimulated ADSC/ECFC co-culture, at 10 µM, stronger effect = higher value
# [4] = glucagon-like peptide 1 release enhancers, primary assay, NCI-H716 cell line, NPC library (AID 1117341;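 active = compound raises GLP1 secretion from the human gut endocrine cells, with no numeric limit stated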); settings: NCI-H716 cells, at 10 µM, stronger effect = higher value
# [5] = HCT116 colon cancer cell growth inhibition, primary screen, CellTiter-Glo luminescence, NPC library (AID 1117342;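 active = compounds that lower survival of HCT116 colon cancer cells in the luminescence readout, no numeric limit stated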); settings: at 20 µM (top of the series)
# [6] = CellTiter-Glo luminescent readout of SW480 viability loss, NPC library primary (AID 1117343;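 active = compounds that lower viability of the colon cancer cells in the luminescence readout, with no numeric limit stated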); settings: CellTiter-Glo luminescence; at 20 µM (top of the series) unless noted
# [7] = decreased DLD-1 cellular survival, CellTiter-Glo luminescent readout, NPC compound collection, primary HTS (AID 1117346;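 active = compounds that lower survival of DLD-1 colon cancer cells in the luminescence readout, no cutoff given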); settings: DLD-1 viability, CellTiter-Glo luminescence; at 20 µM (top of the series)
# [8] = HepG2 cytotoxicity, primary screen, cytotoxicity control for P. falciparum antimalarial project, cell-based, ATP luminescence (AID 2303;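 active = inhibition above 50%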;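 note: 0% = DMSO wells and 100% = digitonin-killed cells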); settings: HepG2 viability, 24-48 h, at 10 µM, stronger effect = higher value
# [9] = molecular target: L-lactate dehydrogenase (Plasmodium falciparum (isolate CDC / Honduras)) (UniProt Q27743); experiment: PfLDH activity inhibition – cell lysate, 3D7 strain, counter-screen for P. falciparum growth inhibition project (AID 2304; call rule not given here;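 note: 0% = vehicle and 100% = reference inhibitor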); settings: P. falciparum 3D7 crude extract, LDH APAD/NBT absorbance; at 2 µM; stronger effect = higher value
# [10] = inhibition of 3D7 malaria parasite growth – strain 3D7 (AID 2306; call rule not given here;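 note: 0% = DMSO wells and 100% = chloroquine plus artemisinin control wells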); settings: P. falciparum 3D7 erythrocytic growth, LDH absorbance, 72 h; at 2 µM; stronger effect = higher value
# [11] = molecular target: Calcium-dependent protein kinase 1 (Plasmodium falciparum (isolate 3D7)) (UniProt P62344); experiment: PfCDPK1 kinase inhibitors, biochemical, TCAMS library (AID 1159585; cut-off not given, nearly all actives have IC50 up to about 0.98 µM;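 note: inhibitors leave more ATP so luminescence rises with inhibition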); settings: recombinant PfCDPK1, Kinase-Glo ATP depletion luminescence
# [12] = molecular target: Plasmodium falciparum protein kinase 6 (PK6, PF3D7_1337100) (UniProt Q8IDW1); experiment: PfPK6 kinase inhibitors, biochemical, TCAMS library (AID 1159586; call rule not given here); settings: recombinant PfPK6, Kinase-Glo ATP depletion luminescence
# [13] = molecular target: Protein kinase 7 (PK7), Plasmodium falciparum 3D7 (PF3D7_0213400) (UniProt Q7YTF7); experiment: inhibition of Plasmodium PK7 catalytic activity – biochemical, TCAMS antimalarial set, Kinase-Glo luminescence (AID 1159587; call rule not given here); settings: recombinant PfPK7, Kinase-Glo ATP depletion luminescence
# [14] = molecular target: Calcium-dependent protein kinase 4 (Plasmodium falciparum (isolate 3D7)) (UniProt Q8IBS5); experiment: PfCDPK4 kinase inhibitors, biochemical, TCAMS library (AID 1159588; cut-off not given, nearly all actives have IC50 up to about 0.91 µM); settings: recombinant PfCDPK4, Kinase-Glo ATP depletion luminescence
# [15] = CRL2098 osteosarcoma cell growth inhibition, synergistic combos for chromothripsis tumors, BGB or cisplatin IC20 combos (AID 1671454); settings: CRL2098 osteosarcoma cells, drug combinations, stronger effect = higher value;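 note: cells exposed for 96 h before readout; 0% = vehicle DMSO and 100% = killing by high DMSO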
# [16] = HD-MB03 medulloblastoma cell growth inhibition, synergistic combos for chromothripsis tumors, BGB or cisplatin IC20 combos (AID 1671455; in the data active = inhibition above about 83%;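 note: 0% = vehicle DMSO and 100% = high DMSO as cytotoxic control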); settings: HD-MB03 medulloblastoma cells, stronger effect = higher value
# [17] = UWB1.289 ovarian carcinoma cell growth inhibition, synergistic combos for chromothripsis tumors, BGB or cisplatin combos (AID 1671456); settings: UWB1.289 ovarian carcinoma cells, stronger effect = higher value;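 note: cells exposed to compound for four days; 0% = vehicle DMSO and 100% = killing by high DMSO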
# [18] = LFS_MB_2R medulloblastoma cell growth inhibition, synergistic combos for chromothripsis tumors, cisplatin combos (AID 1671457); settings: LFS_MB_2R medulloblastoma cells, stronger effect = higher value;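 note: cells exposed to compound for four days before readout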
# [19] = UWB1.289_BRCA1 ovarian cancer growth, cell-based, BGB or cisplatin combinations (AID 1671459); settings: UWB1.289 BRCA1 ovarian carcinoma, drug combinations, stronger effect = higher value
# [20] = human astrocyte viability loss, single and combined drugs, cytotoxicity control for chromothriptic childhood tumor combination screen, cell-based, BGB or cisplatin IC20 combos (AID 1671460); settings: Human astrocytes, drug combinations, stronger effect = higher value;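 note: cells exposed to compounds for 96 hours before viability readout; 0% = vehicle and 100% = killing control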
# Sequence of Calcium-dependent protein kinase 1 (Plasmodium falciparum (isolate 3D7)) (P62344 whole entry, looked up): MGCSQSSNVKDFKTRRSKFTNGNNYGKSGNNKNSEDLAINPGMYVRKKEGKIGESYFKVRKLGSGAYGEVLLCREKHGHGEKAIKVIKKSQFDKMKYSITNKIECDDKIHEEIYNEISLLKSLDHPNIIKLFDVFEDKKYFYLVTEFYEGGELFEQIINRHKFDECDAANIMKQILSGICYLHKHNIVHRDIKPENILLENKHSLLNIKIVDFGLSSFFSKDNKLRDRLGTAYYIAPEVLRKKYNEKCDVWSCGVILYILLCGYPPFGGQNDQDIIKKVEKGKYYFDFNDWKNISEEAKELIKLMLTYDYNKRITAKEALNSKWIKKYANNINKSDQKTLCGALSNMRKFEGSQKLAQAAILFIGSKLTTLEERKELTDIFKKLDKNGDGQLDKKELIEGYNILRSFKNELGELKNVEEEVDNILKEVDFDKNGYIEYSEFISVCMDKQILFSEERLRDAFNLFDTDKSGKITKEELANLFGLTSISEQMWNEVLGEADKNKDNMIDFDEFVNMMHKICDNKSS
# Sequence of Plasmodium falciparum protein kinase 6 (PK6, PF3D7_1337100) (Q8IDW1 1-305): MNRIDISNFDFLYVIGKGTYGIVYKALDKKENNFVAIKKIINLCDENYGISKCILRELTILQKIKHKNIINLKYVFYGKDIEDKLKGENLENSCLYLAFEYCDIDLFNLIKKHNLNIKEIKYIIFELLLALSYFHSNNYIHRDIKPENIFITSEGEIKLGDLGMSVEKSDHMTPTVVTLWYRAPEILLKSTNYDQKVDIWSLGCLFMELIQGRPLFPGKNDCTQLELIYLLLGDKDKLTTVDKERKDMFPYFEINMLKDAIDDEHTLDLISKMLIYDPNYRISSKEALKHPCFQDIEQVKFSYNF
# Sequence of Calcium-dependent protein kinase 4 (Plasmodium falciparum (isolate 3D7)) (Q8IBS5 whole entry, looked up): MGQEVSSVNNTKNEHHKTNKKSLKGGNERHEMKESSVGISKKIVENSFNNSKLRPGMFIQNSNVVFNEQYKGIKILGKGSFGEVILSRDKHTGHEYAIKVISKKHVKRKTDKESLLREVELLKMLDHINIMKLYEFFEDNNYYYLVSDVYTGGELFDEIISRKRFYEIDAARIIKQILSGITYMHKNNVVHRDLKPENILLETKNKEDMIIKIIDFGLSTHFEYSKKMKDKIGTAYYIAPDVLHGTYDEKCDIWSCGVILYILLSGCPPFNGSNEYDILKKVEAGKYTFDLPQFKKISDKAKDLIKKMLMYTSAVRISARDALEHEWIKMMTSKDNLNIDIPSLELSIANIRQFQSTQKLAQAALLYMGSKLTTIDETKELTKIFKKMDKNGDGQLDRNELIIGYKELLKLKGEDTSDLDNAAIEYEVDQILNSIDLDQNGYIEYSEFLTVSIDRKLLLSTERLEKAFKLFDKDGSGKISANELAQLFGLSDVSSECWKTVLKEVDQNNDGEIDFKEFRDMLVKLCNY
# Sequence of Protein kinase 7 (PK7), Plasmodium falciparum 3D7 (PF3D7_0213400) (Q7YTF7 1-343): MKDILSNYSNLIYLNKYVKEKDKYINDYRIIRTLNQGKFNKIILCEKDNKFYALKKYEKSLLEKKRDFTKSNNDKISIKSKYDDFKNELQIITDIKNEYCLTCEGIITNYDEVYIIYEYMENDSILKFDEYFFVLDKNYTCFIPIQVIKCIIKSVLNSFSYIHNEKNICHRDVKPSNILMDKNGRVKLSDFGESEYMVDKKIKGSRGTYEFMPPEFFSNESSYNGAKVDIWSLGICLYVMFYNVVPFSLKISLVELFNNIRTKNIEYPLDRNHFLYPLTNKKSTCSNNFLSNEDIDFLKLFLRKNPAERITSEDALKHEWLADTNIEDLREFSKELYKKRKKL
# Sequence of L-lactate dehydrogenase (Plasmodium falciparum (isolate CDC / Honduras)) (Q27743 whole entry, looked up): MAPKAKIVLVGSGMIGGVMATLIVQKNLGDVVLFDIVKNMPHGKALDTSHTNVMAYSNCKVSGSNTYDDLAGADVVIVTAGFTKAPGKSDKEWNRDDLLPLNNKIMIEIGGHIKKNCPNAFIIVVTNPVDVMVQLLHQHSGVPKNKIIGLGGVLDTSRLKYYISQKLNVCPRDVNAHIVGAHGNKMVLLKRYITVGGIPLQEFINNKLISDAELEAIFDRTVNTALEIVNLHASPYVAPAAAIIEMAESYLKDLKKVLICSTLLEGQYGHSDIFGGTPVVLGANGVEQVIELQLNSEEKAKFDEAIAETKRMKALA
smiles,measurement,setting,value
CC(C)(C(=O)O)c1ccc(C(O)CCCN2CCC(C(O)(c3ccccc3)c3ccccc3)CC2)cc1 (centres undefined),insulin secretion stimulation,[1],2.1% (inactive)
same,viability decrease,[2],1.3% (inactive)
same,tube area decrease,[3],-20.5% (inactive)
same,GLP1 secretion stimulation,[4],-2.2% (inactive)
same,inhibition of viability,[5],-3.77% (inactive)
same,viability decrease (inhibition),[6],33.1% (inactive)
same,viability decrease (inhibition),[7],-0.4% (inactive)
COc1ccc(C[C@H](N)C(=O)N[C@H]2[C@@H](O)[C@H](n3cnc4c(N(C)C)ncnc43)O[C@@H]2CO)cc1,inhibition,[8],98% (active)
same,inhibition,[9],5% (inactive)
same,growth inhibition,[10],100% (active)
same,outcome,[11],inactive
same,outcome,[12],inactive
same,outcome,[13],inactive
same,outcome,[14],inactive
CN(C)c1nc(N(C)C)nc(N(C)C)n1,inhibition,[15]; at 0.5 µM,-49.5% (inactive) and -47.8% (inactive)
same,inhibition,"[15]; measured here: combination with BGB at IC20, at 0.5 µM",-51.4% and 13.2%
same,inhibition,"[15]; measured here: combination with cisplatin at IC20, at 0.5 µM",-47.8% and -102%
same,inhibition,[16]; at 0.5 µM,1.44% (inactive) and -2.84% (inactive)
same,inhibition,"[16]; measured here: combo with BGB at IC20, at 0.5 µM",-7.11% and -19.4%
same,inhibition,"[16]; measured here: combo with cisplatin at IC20, at 0.5 µM",0.726% and 22%
same,inhibition,[17]; at 0.5 µM,-1.03% (inactive) and 0.53% (inactive)
same,inhibition,"[17]; measured here: inhibition with BGB combination, at 0.05 µM",-18.8% and -9.83%
same,inhibition,"[17]; measured here: inhibition with cisplatin combination, at 0.05 µM",-9.85% and -22.8%
same,inhibition,[18]; at 0.5 µM,-22.5% (inactive) and -23.2% (inactive)
same,inhibition,"[18]; measured here: combination with cisplatin, at 0.5 µM",-24.3% and -25.9%
same,inhibition,"[18]; measured here: combination with cisplatin, at 5 µM",-28.5% and -13.6%
same,inhibition,"[19]; BGB combination, concentration series, at 5 µM",3.42% and 17.2%
same,inhibition,[19]; at 0.5 µM,-3.79% (inactive) and -4% (inactive)
same,inhibition,"[19]; cisplatin combination, concentration series, at 5 µM",4.29% and 15.7%
same,inhibition,[20]; at 0.5 µM,2.24% (inactive) and 16.1% (inactive)
same,inhibition,"[20]; measured here: combo with BGB IC20, at 0.5 µM",5.31% and 10%
same,inhibition,"[20]; measured here: combo with cisplatin IC20, at 0.5 µM",-12.9% and 15.6%
O=c1ccc2ccc(O)c(O)c2o1,inhibition,[8],4% (inactive)
same,inhibition,[9],0% (inactive)
same,growth inhibition,[10],85% (active)
same,outcome,[11],inactive
same,outcome,[12],inactive
same,outcome,[13],inactive
same,outcome,[14],inactive

# — PubChem BioAssay
